Assay type in all cases: functional
The subject of experiment [1] is Plasmodium falciparum. The experiment can be described thus: GSK_TCMDC: Inhibition of Plasmodium falciparum 3D7 in whole red blood cells, using parasite LDH activity as an index of growth. Test compounds present at 2uM.
In experiment [2] the test system is Plasmodium falciparum. The experiment can be described thus: GSK_TCMDC: Inhibition of Plasmodium falciparum Dd2 in whole red blood cells, using parasite LDH activity as an index of growth. Test compounds present at 2uM.
The next experiment deals with HepG2. The experiment is described as follows: GSK_TCMDC: Percent inhibition of human HepG2 cell line. Test compounds present at 10uM.

A word on the Inhibition: it is the drop in the measured response relative to a control, in per cent. A high value points to a response far below the control. Take `Br.Oc1cccc2c1CC(NCc1ccccc1)CC2` (stereo unspecified): the figures for the Inhibition with Plasmodium falciparum [1], with Plasmodium falciparum [2] and with HepG2 were 90%, 24% and 4%, respectively.

Regarding `COc1ccc(S(=O)(=O)N2CCCc3ccc(Br)cc32)cc1N1CCN(C(=O)C(Cl)(Cl)Cl)CC1`, the Inhibition was 97% in the experiment on Plasmodium falciparum [1], 93% in the experiment on Plasmodium falciparum [2] and 23% in the experiment on HepG2.

Turning to `CN1CCC(Oc2cc(NC(=O)Nc3ccc(-c4ccncc4)c(C(F)(F)F)c3)ccc2Cl)CC1`, the values for the Inhibition in the experiment on Plasmodium falciparum [1], in the experiment with Plasmodium falciparum [2] and with HepG2 were 100%, 92% and 30%, respectively.

Consider `Cc1cccc(-c2nn(-c3ccccc3)c3[nH]c(=O)c(CN4CCSCC4)cc23)c1`, for which the figures for the Inhibition in the experiment on Plasmodium falciparum [1], with Plasmodium falciparum [2] and in the experiment on HepG2 were 98%, 98% and 0%, respectively.

Take `CC(C)CCNc1nc2ccccc2nc1Nc1cccc(C(F)(F)F)c1`: the Inhibition in the experiment on Plasmodium falciparum [1] is given as 98%; in the experiment with Plasmodium falciparum [2], 99%; in the experiment with HepG2, 12%.

On to `COc1cc(NC(=O)c2sc(-c3ccc(Cl)cc3)cc2NC(=O)c2ccncc2)ccc1OCCN1CCCC1`, for which the Inhibition with Plasmodium falciparum [1], in the experiment on Plasmodium falciparum [2] and with HepG2 was 100% in each case.

For the compound `CC(C)c1cc2c(cc1O)C(Cc1ccccc1Cl)N(C)CC2.Cl` (stereo unspecified), the Inhibition in the experiment on Plasmodium falciparum [1] was 97%; in the experiment with Plasmodium falciparum [2], 33%; in the experiment with HepG2, 0%.

The record behind these values is ChEMBL document CHEMBL1157539, “Thousands of chemical starting points for antimalarial lead identification” (Nature, 2010).
